13 compounds from the supplement of paper PMC3342239 can be followed below.

Counter-ions that a name gives are not always drawn.

The test system of the assay is Saccharomyces cerevisiae. Nature of the assay: fraction of cells in G1 phase (DNA content, flow cytometry); higher = more cells with unreplicated DNA (G1 delay). Conditions: temperature: 30 C; YPD; JTY2953 pdr5 snq2 (sensitized); drug added to: cultures diluted from stationary phase; 6-7 h. The procedure, abridged: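 S. cerevisiae grown in YPD at 30°C was exposed to library drugs. In one setup, overnight sensitized JTY2953 cultures were diluted 1∶200, given a final 20 µg/ml and fixed after 6–7 h, while other runs dosed dividing JTY2953 with fixation 6 h later or BY4741 with fixation 4.33 h later. Cells were ethanol-fixed, stained with SYTOX Green and analysed by flow cytometry at 10,000 events. The G1 fraction is the area of the Dean-Jett-Fox G1 peak divided by the summed G1 and G2/M areas.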

For `CCC[S+]([O-])c1ccc2[nH]c(NC(=O)OC)nc2c1` (stereo not drawn) [Ricobendazole] (71.0895 µM), the “fraction of cells in G1 phase” value worked out at 0.485. The result for `COc1ccccc1O` [Guaiacol] (161.108 µM) reads 0.531; that for `CC1=Nc2ccc(Cl)cc2S(=O)(=O)N1` [Diazoxide] (86.7024 µM), 0.516; that for `Nc1c2c(nc3ccccc13)CCCC2` [Tacrine HCl] (100.873 µM), 0.541. As for `Cc1cc2c(s1)Nc1ccccc1N=C2N1CCN(C)CC1` [Olanzapine] (64.0123 µM), the “fraction of cells in G1 phase” value was 0.527. Regarding `NCCC(O)(P(=O)(O)O)P(=O)(O)O` [Pamidronic acid] (85.0806 µM), the “fraction of cells in G1 phase” value was determined as 0.476.

Consider `O=C1CC2(CCCC2)CC(=O)N1CCCCN1CCN(c2ncccn2)CC1` [Buspirone HCl] (51.8789 µM), for which the “fraction of cells in G1 phase” value was found to be 0.499.

Turning to `CC(C)OC(=O)C(C)(C)Oc1ccc(C(=O)c2ccc(Cl)cc2)cc1` [Fenofibrate] (55.4261 µM), the “fraction of cells in G1 phase” value is 0.497.

As for `CC1COc2c(N3CCN(C)CC3)c(F)cc3c(=O)c(C(=O)O)cn1c23` (stereo not drawn) [Ofloxacin] (55.344 µM), the “fraction of cells in G1 phase” value is 0.505.

Consider `CN1CCC(=C2c3ccccc3CC(=O)c3sccc32)CC1` [Ketotifen fumarate] (64.6343 µM), for which the “fraction of cells in G1 phase” value turned out to be 0.496. To `Cn1nnc2c(C(N)=O)ncn2c1=O` [Temozolomide] (103.011 µM) belongs 0.48; to `CCOC(=O)C(C)(C)Oc1ccc(Cl)cc1` [Clofibrate] (82.4047 µM), 0.552.

`Cc1onc(-c2ccccc2)c1C(=O)N[C@@H]1C(=O)N2[C@@H]1SC(C)(C)[C@@H]2C(=O)O` [Oxacillin sodium monohydrate] (49.9455 µM): the “fraction of cells in G1 phase” value turned out to be 0.486.
